Laboratory results published in PubChem BioAssay AID1117361 (Southern Research Institute, 2015).
The whole screen tested about 3,600 compounds, of which about 900 (25%) were called active. How the calls were made is not given here. These entries were drawn from the full list. Entries with a potency or affinity are not part of this list.

molecular target: Protein Tat (Human immunodeficiency virus type 1 group M subtype B (isolate HXB2)) (UniProt P04608); experiment: HIV-1 Tat–TAR interaction blockers – biochemical, fluorescence polarization, FAM-labeled TAR RNA, counter-screen for Vif-APOBEC3G degradation inhibitor project, dose response (AID 1117361); details: Tat-TAR RNA binding; series mostly up to 100 µM; inhibition: at the top concentration

Compound	inhibition	outcome
CCc1nc(SCC(=O)Nc2ccc(C(=O)O)cc2)n[nH]1	0.68% (inactive)	–
S=c1[nH]nc(COc2ccc(Cl)cc2)o1	12.4% (inactive)	–
O=C(NNc1cc(Cl)cc(Cl)c1)c1c(F)cccc1Cl	–	inactive
S=c1nc(-c2ccc(Br)cc2)oc2c1CCCC2	13% (inactive)	–
CCOC(=O)N1CCN(CC(=O)c2ccc3c(c2)CCN3C(C)=O)CC1	10.1% (inactive)	–
Cc1ccc(Cc2cnc(NC(=O)/C(C#N)=C/c3ccc(-c4ccc([N+](=O)[O-])cc4)o3)s2)cc1	10.8% (inactive)	–
CC(OC(=O)c1ccc([N+](=O)[O-])o1)C(=O)NC1CCCCC1C (centres undefined)	7.42% (inactive)	–
COc1cc(O)oc1C=Nc1ccccc1	8.78% (inactive)	–
CCOc1ccccc1C1CC(=O)NC(SCC)=C1C#N (centres undefined)	10.8% (inactive)	–
O=S(=O)(Nc1ccc(Cc2ccncc2)cc1)c1ccc(Br)cc1	–	inactive
COc1ccc(N(CC(=O)NCCC2=CCCCC2)S(=O)(=O)c2ccccc2)cc1	11.6% (inactive)	–
O=C1CC(c2ccco2)CC(O)=C1C=NCC1CCNCC1 (centres undefined)	–	inactive
CCCN(CC(=O)Nc1ccccc1C)C(=O)COC(=O)c1cnc(C)cn1	–	inactive
CC(C)(C)NC(=O)CSc1nnc(-c2ccncc2)n1Cc1ccccc1	6.76% (inactive)	–
CCOC(=O)Cn1c(=O)oc2cc(S(=O)(=O)NC3CCCc4ccccc43)ccc21 (centres undefined)	–	inactive
CCn1c(SC(C)C(=O)NC2CCCc3ccccc32)nnc1-c1cccs1 (centres undefined)	3.38% (inactive)	–
c1ccc2c(c1)ccc1nnc(SCc3ccc4c(c3)OCO4)n12	12.2% (inactive)	–
CCC(c1ccc(O)c(O)c1)C(CC)c1ccc(O)c(O)c1 (centres undefined)	3.01% (inactive)	–
CSc1ccc(CN(C)CC(=O)NC(=O)NCCC2=CCCCC2)cc1	–	inactive
COc1cc(/C=N/N=C(N)N)ccc1OCc1ccc(Cl)cc1	–	inactive
CSc1cccc(-n2cc(-c3ccc4c(c3)OCO4)[nH]c2=O)c1	3.41% (inactive)	–
CSCC[C@@H](Nc1nc(-c2ccccc2)nc2c1oc1ccccc12)C(=O)O	4.09% (inactive)	–
CN1CCN(C(=O)C2CCN(S(=O)(=O)c3cnc[nH]3)CC2)CC1	8.19% (inactive)	–

Compound	inhibition	outcome
COCCCNC(=O)c1cc(OC)c(OC)c(OC)c1	–	inactive
C/C=C/c1ccc(OCC(=O)N2CCc3cc(OC)c(OC)cc3C2)c(OC)c1	1.65% (inactive)	–
Cc1nn(-c2ccccc2)cc1/C=N/O	12.2% (inactive)	–
CCCc1nc(SCC(=O)N2CCCc3ccccc32)c2c(=O)n(C)c(=O)n(C)c2n1	–	inactive
O=C(NC(Cc1ccccc1)c1nc2ccccc2[nH]1)c1cccc([N+](=O)[O-])c1 (centres undefined)	–	inactive
CCOC(=O)C1=C(C)N=c2s/c(=C/c3ccco3)c(=O)n2C1c1cccc(OC)c1 (centres undefined)	1.65% (inactive)	–
CCOC(=O)C1=C(C)NC(C)=C(C(=O)OCC)C1c1cn(-c2ccccc2)nc1-c1ccco1	25% (inactive)	–
O=C(CN1c2ccccc2Sc2ccccc21)NNC(=S)Nc1ccc(Cl)cc1Cl	1.35% (inactive)	–
CCCn1nc(NC(=O)c2cccs2)c2cc3ccccc3nc21	16.2% (inactive)	–
CC1=C(SCc2ccccc2)C(=O)c2ccccc2C1=O	–	inactive
CCCCNC(=O)c1onc(CSc2ccc(C(C)C)cc2)c1C(=O)O	0.68% (inactive)	–
COc1ccc(CCN(C)C(=O)COC(=O)/C=C/c2ccc(C)o2)cc1OC	8.35% (inactive)	–
Cn1nc(C(F)(F)F)c(C#N)c1N1CCN(c2ccc(F)cc2)CC1	6.08% (inactive)	–
Cn1cc(/C=C/C(=O)N2CCCC(C(=O)c3cccc(C(F)(F)F)c3)C2)cn1 (centres undefined)	6.6% (inactive)	–
CCOC(=O)C1Nc2ccc(Br)cc2C2C=CCC12 (centres undefined)	5.68% (inactive)	–
CC(C)Cc1nc2oc3c(NCC(C)O)ncnc3c2c2c1CCCC2 (centres undefined)	–	inactive
O=C(NC1CCCCC1)C(c1ccc(F)cc1)N(C(=O)Cc1ccsc1)c1ccc(F)cc1 (centres undefined)	0.68% (inactive)	–
O=C1C(O)CC2c3ccccc3CC3(CCCC3)N12 (centres undefined)	16.2% (inactive)	–
Cc1ccc2c(c1)NC(=O)c1cc([N+](=O)[O-])ccc1O2	6.6% (inactive)	–
CCCCn1c(NCc2ccccc2NS(=O)(=O)c2ccc(C)cc2)nc2ccccc21	4.73% (inactive)	–
CCOC(=O)C1=C(c2ccccc2)NC(=O)NC1c1cc(Cl)c(O)c(OC)c1 (centres undefined)	0.82% (inactive)	–
CCOc1ccc(NC(=O)C(C)SC(N)=O)cc1 (centres undefined)	–	inactive
CCOc1cc(/C=C2/C(=O)N(c3ccccc3)N=C2C)ccc1OC(=O)c1ccco1	0.68% (inactive)	–

Compound	inhibition	outcome
O=C(NC1CCN(C(=S)NCc2ccco2)CC1)C12CC3CC(CC(C3)C1)C2	–	inactive
Cc1[nH]nc2c1C(c1cn[nH]c1-c1ccc(F)cc1)C(C#N)=C(N)O2 (centres undefined)	9.46% (inactive)	–
COc1ccc2c(c1)O[C@@H](c1ccc3c(c1)OCO3)[C@H](OC(=O)Nc1cc(OC)c(OC)c(OC)c1)C2=O	–	inactive
Cn1cc(Br)c(C(=O)NC2CCCCC2)n1	4.73% (inactive)	–
CCOCCCNC(=S)Nc1ccc2nc(N3CCN(CC)CC3)cc(C)c2c1	7.68% (inactive)	–
Cc1nn(Cc2ccc(Cl)cc2Cl)c(C)c1NC(=O)NC12CC3CC(CC(C3)C1)C2	–	inactive
Cc1c(C)c2ccc(O[C@@H]3O[C@H](CO)[C@H](O)[C@H](O)[C@H]3O)c(C)c2oc1=O	6.35% (inactive)	–
Cn1c(SCC(=O)NC(c2ccccc2)c2ccccc2)nnc1-c1cccs1	3.38% (inactive)	–
O=C(Nc1ccccc1F)c1ccc(S(=O)(=O)NCC2CCCO2)cc1 (centres undefined)	4.77% (inactive)	–
CC12CCC(C(=O)Nc3ccc(Br)cn3)(OC1=O)C2(C)C (centres undefined)	–	inactive
CCCC(=O)Nc1ccc(Br)cn1	4.05% (inactive)	–
O=C(Nc1ccc(F)cc1F)c1noc2c1CCC2	–	inactive
CC(C)(C)C1CCC(OC(=O)C[N+]2(C)CCCCC2)CC1 (centres undefined)	–	inactive
COc1ccc(CNC(=O)C2CCCN(S(=O)(=O)c3c(C)nn(C)c3C)C2)cc1 (centres undefined)	–	inactive
CCCn1c(Sc2nnnn2-c2ccccc2)n[nH]c1=O	–	inactive
N#Cc1c(-c2ccccc2)nc2n1CCS2	–	inactive
O=C(Nc1nccc(-c2cccs2)n1)c1ccccc1Cl	7.5% (inactive)	–
CCOc1cc(C(=O)Nc2c3c(nn2C(C)(C)C)CS(=O)C3)cc(OCC)c1OCC (centres undefined)	2.05% (inactive)	–
O=C(CCCN1C(=O)c2ccccc2C1=O)NCC1CCCO1 (centres undefined)	4.77% (inactive)	–
CCOn1c(=O)c(=O)n(OCc2ccccc2)c2ccccc21	–	inactive
Oc1ccc(Cl)cc1-c1cc(-c2ccccc2)n[nH]1	3.38% (inactive)	–
CN1CCN(C(=O)/C(=C/c2ccc(F)cc2)NC(=O)c2ccccc2)CC1	1% (inactive)	–
O=C(c1ccco1)N1CCN(S(=O)(=O)c2ccc(F)cc2)CC1	10.1% (inactive)	–
